Assay outcomes: PubChem, National Center for Advancing Translational Sciences (NCATS)
Vaccinia mCherry: qHTS for Stage-Specific Inhibitors of Vaccinia Orthopoxvirus: mCherry Reporter Primary qHTS; AID 720579, 2013; Potency, µM (highest dose often 36.5 µM), inactives show at the highest dose activity change, negative = inhibition, most hits filed as inhibitors; Vaccinia virus mCherry reporter infection, fluorescence; actives 0.63% (n = 310,000); calls by dose curve; tested in A549 cells; note: potency is the fitted concentration of half-maximal effect; nearly all actives have a fitted effect of over 35% in size
HCMV inh: qHTS Assay for inhibitors of the human cytomegalovirus (HCMV). HFF cells, HCMV-luciferase reporter, 72 h; stronger effect = lower value. activity change, negative = inhibition, % at 57.5 µM. actives 4.5% (n = 410,000); in the data active = activity change below about -60%; inconclusive = no clear call, values can overlap the other calls; inactive = above about -39%
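Two-dose cell screen: HFF monolayers treated with compounds and infected with luciferase-expressing HCMV at 1 PFU/cell, 72 h at 37C, then lysed for luciferase measurement.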
LmPK inh: qHTS Assay for Inhibitors of Leishmania Mexicana Pyruvate Kinase (LmPK). purified LmPK, Kinase-Glo ATP luminescence, 1 h. Potency, µM (highest dose often 57.5 µM), inactives show top-dose activity change, negative = inhibition, actives largely listed as inhibitors. Q27686. actives 0.37% (n = 290,000); note: potency is the fitted concentration of half-maximal effect
Target sequence (Q27686 whole entry, looked up): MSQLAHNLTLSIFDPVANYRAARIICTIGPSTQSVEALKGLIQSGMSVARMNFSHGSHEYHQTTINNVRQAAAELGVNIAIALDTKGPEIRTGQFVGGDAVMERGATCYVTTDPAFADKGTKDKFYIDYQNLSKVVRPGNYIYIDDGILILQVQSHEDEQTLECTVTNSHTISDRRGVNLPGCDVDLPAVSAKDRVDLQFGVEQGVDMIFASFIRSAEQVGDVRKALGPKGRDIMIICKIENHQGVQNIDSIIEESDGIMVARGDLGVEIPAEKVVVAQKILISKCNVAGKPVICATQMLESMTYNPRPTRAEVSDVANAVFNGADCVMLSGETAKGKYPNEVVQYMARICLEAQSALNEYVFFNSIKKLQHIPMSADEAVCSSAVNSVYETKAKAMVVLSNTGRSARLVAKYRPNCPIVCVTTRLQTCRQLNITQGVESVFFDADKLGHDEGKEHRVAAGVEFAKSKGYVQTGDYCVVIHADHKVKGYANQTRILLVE
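Pyruvate kinase activity monitored as ATP production (luciferase luminescence). Conditions: 0.1 nM enzyme, 0.5 mM PEP, 0.1 mM ADP, 1 h, RT; normalized against uninhibited and no-enzyme wells.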
Vaccinia Venus: qHTS for Stage-Specific Inhibitors of Vaccinia Orthopoxvirus: Venus Reporter Primary qHTS. Potency, µM (titrated, usually from 36.5 µM), without a hit: at the top dose activity change, negative = inhibition, hits mostly inhibitors. actives 0.46% (n = 330,000). AID 720580, 2013. Vaccinia virus Venus reporter expression, fluorescence; calls by dose curve; tested in A549 cells; note: potency is the fitted concentration of half-maximal effect; nearly all actives have a fitted effect of over 30% in size
TbPYK inhibitor: qHTS of Trypanosoma Brucei Inhibitors; pyruvate kinase (Trypanosoma brucei), Q57TT1; AID 624173, 2012; TbPYK enzyme, Kinase-Glo Plus ATP luminescence, 45 min; actives 0.12% (n = 410,000); Potency, µM (doses to about 76.8 µM), without a hit: at the top dose activity, negative = inhibition, actives largely listed as inhibitors; note: potency is the fitted concentration of half-maximal effect; nearly all actives have a fitted effect of over 50% in size
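Screened from lowest to highest concentration, compounds were pinned into TbPYK/substrate mixtures, and ADP (130 uM final) was added. Plates sat at room temperature for 45 min prior to Kinase-Glo Plus detection by luminescence.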
Active calls of the source: *; i = inactive; u = inconclusive; x = no result given; + = active, no number; ! = repeats disagree; [ ] = another dose, or the depositor's remark. An excerpt weighted towards active compounds, which were near 5% of everything screened. Unless noted, calls come from the whole dose curve; as a rule, active = well fitted curve in the direction sought with a large enough effect; inconclusive = small, poorly fitted or top-dose-only effect, or another doubt; inactive = no such curve, though single readings can be large; an effect the other way counts as inactive or inconclusive. % is set by controls: 0 for no effect and ±100 for the full control effect.

SMILES	Vaccinia mCherry	HCMV inh	LmPK inh	Vaccinia Venus	TbPYK inhibitor
COc1ccccc1NC(=O)C1CCCN(S(=O)(=O)c2cnc[nH]2)C1 (stereo not given)	i	80	8%	-8%	-12%
Cc1cc(C2=NNC(=NC3CC3)SC2)c(C)n1Cc1ccco1	-9%	-98*	-26%	-19%	-39%
Cc1ccc(S(=O)(=O)Nc2ccc3c(c2)C(=O)N([C@@H](C)CO)C[C@@H](C)[C@@H](CN(C)C(=O)NC2CCCCC2)OCCCC[C@H](C)O3)cc1	-5%	-4	x	-11%	8%
CCN1CCN(C(=O)c2cnn(-c3ccc(F)cc3)c2-n2cccc2)CC1	-9%	13	x	-3%	4%
O=C(NCc1ccc(F)cc1)c1cc(C2CCCCN2C(=O)c2ccc(Cl)cc2)on1 (stereo not given)	-1%	-14	x	-29%	1%
CCN(CC)S(=O)(=O)c1cccc(C(=O)N/N=C/c2ccc([N+](=O)[O-])o2)c1	u	-61*	-3%	u	1%
Cc1cccnc1NC1CCCCC1	x	u	2%	x	-1%
CC1(c2nnc(-c3ccc(F)cc3)o2)CC(c2cccc(Cl)c2)=NO1 (stereo not given)	i	-16	-1%	-18%	4%
CSCCC(NC(=O)c1cccc(C)c1)C(=O)OCN1C(=O)c2ccccc2C1=O (stereo not given)	-14%	-7	x	-12%	-1%
Cc1cccc(N2CCN(CCNC(=O)Nc3ccc(Cl)cc3)CC2)c1C	-10%[7.34 µM]	-99*	x	-10%[7.34 µM]	-4%
O=C(CCC1CCCCC1)NC1=NCCS1	i	3	2%	-17%	-7%
Cn1c(=O)c2c(nc(NCCOc3ccc(F)cc3)n2C)n(C)c1=O	-25%	u	5%	-13%	5%
CC(C)(C)c1cc([N+](=O)[O-])cc(C(C)(C)C)c1O	x	-100*	-2%	x	-2%
O=C(CCCN1C(=O)/C(=C/c2cccs2)SC1=S)Nc1ccccc1O	u	-91*	-3%	-10%	-7%
Cc1nnc(SCC(=O)NN2C(=O)NC3(CCCCC3)C2=O)s1	-16%	-62*	-3%	-6%	-21%
C=CCC[C@@H](Cc1ccc(F)cc1)C(=O)OC[C@@H](Cc1c[nH]c2ccccc12)NC(=O)[C@H](CC=C)CC(=O)N(CCO)Cc1ccccc1	u	28	x	14µM*	-10%
N/C(=N\OC(=O)N1CCOCC1)c1ccc(Br)cc1	6%	-76*	-4%	-19%	5%
NNC(=O)c1sc2nc(N3CCOCC3)c3c(c2c1N)CCCC3	x	-27	-2%	x	-4%
COc1cc(C=CC(=O)c2ccccc2)cc(OC)c1OC	5%	4	x	-6%	6%
CCCCNC(=S)NNC(=O)CCn1nc(C)c(Br)c1C	x	-106*	3%	x	-14%
CCOc1cccc2sc(NC(=O)c3ccc(S(=O)(=O)N4CCc5ccccc54)cc3)nc12	-14%	30	x	-11%	2%
CCOc1ccc(NS(=O)(=O)c2ccc3c(c2)N(C(C)=O)CCS3)cc1	x	-65*	-3%	x	14%
COc1ccc(N(C(=O)c2ccco2)C(C(=O)NC2CCCC2)c2ccc(OC)c(OC)c2)cc1 (stereo not given)	-13%	-28	-1%	1%	2%
COc1ccccc1C(=O)N1CCN=C1c1ccccc1	x	11	1%	x	2%
Oc1ccc2ccccc2c1N=Nc1ccccn1	x	-98*	-14%	-20%	-4%
SMILES	Vaccinia mCherry	HCMV inh	LmPK inh	Vaccinia Venus	TbPYK inhibitor
COC(=O)c1nn(-c2cccc(C)c2)c2nnc(Cc3ccccc3)c(=O)n12	i	-7	3%	4%	-5%
CC(C)C(=O)N1CCN(c2ccc(NC(=O)c3ccc([N+](=O)[O-])o3)cc2)CC1	10µM*	-98*	4%	11µM*	-2%
CCOc1cc(CNC(=O)c2ccccc2NC(=O)c2nsc3ccccc23)ccc1OC	-12%	-82*	x	-25%	3%
O=S(=O)(c1ccccc1)c1cnn(-c2ccccc2)c1-c1ccc(F)cc1	x	-61*	4%	x	x
COc1ccccc1NC(=O)CSc1oc(-c2ccc(F)cc2)nc1S(=O)(=O)c1ccc(Br)cc1	14µM*	1	x	u	-9%
CC(=O)NCCc1nc2ccccc2n1CCCCOc1ccc(Cl)cc1	-11%	-27	x	-13%	-2%
Cc1ccccc1NC(=O)c1cccc(S(C)(=O)=O)c1	i	-102*	-3%	-4%	-1%
COc1ccc(CCNC(=O)/C=C/c2ccc3ccccc3n2)cc1OC	u	-100*	-3%	u	3%
O=C(Nc1ccc(CN2CCOCC2)cc1)c1ccc(-c2cccc(Cl)c2)o1	x	-86*	6%	x	-4%
CCC(C)n1c(=O)c2sccc2n2c(CCCC(=O)Nc3ccc(F)cc3)nnc12 (stereo not given)	-8%	-65*	x	-11%	-2%
COc1cc(C(=O)COC(=O)C2CCCCC2)cc(OC)c1OC	-11%	5	x	1%	-3%
C#Cc1cccc(-n2nnc(C(=O)OC)c2-c2ccccc2)c1	-9%	-102*	-3%	-15%	0%
CCOC(=O)c1sc2nc(C)nc(N3CCCCC3C)c2c1C (stereo not given)	-14%	-73*	-4%	-3%	3%
CCOC(=O)C(=O)/C(C#N)=C/Nc1ccccc1	i	0	-1%	0%	7%
CCCC(=O)Oc1ccc(N(C(=O)CCC)S(=O)(=O)c2cccs2)cc1	-2%	12	9%	-2%	-5%
COc1ccc(N2CCN(C(=O)CCS(=O)(=O)c3ccc(OC)cc3)CC2)cc1	i	-33	6%	-7%	4%
COc1ccc(S(=O)(=O)NCc2ccccn2)cc1NC(=O)c1ccc(Cl)cc1	u	-30	x	-26%	1%
CN(c1ccc(OCC(=O)Nc2ccccc2C(=O)O)cc1)S(=O)(=O)c1ccc(Cl)cc1	i	-82*	x	-7%	0%
COc1cccc(C(c2sc3nc(-c4ccco4)nn3c2O)N2CCCC2)c1 (stereo not given)	-2%	34	x	-2%	-12%
O=C1OC(c2cccs2)=N/C1=C\c1ccc(-c2cccc(Cl)c2)o1	x	22	4%	x	-2%
O=C1c2cccnc2C(Nc2ccc(Cl)cc2)N1Cc1cccs1 (stereo not given)	-5%	-65*	6%	3%	-2%
